# Experimental data from PubChem BioAssay (NCATS).
# Results filed as inconclusive are left out. A call without a number means that no potency is given here. The source made the active and inactive calls. The call rests on the fitted dose curve; in most records, active means well fitted curve in the direction sought with a large enough effect; inconclusive means small, poorly fitted or top-dose-only effect, or another doubt; inactive means no such curve, though single readings can be large; an effect the other way counts as inactive or inconclusive.
# What was measured:
# [1] = qHTS of pediatric cancer cell lines to identify multiple opportunities for drug repurposing: Primary screen for Rh18 cells (AID 1347102); further: nearly all actives have a fitted effect of over 65% in size
# Summary of the method: (§1)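 Cells (500-1,000/well) in growth media were settled 5 h at 37 degrees C, then given compounds for 48 h. Viability was read as CellTiter-Glo luminescence. Primary runs used MIPE at 11 points (0.78 nM-46 µM) and NPC at 8 points (0.59 nM-46 µM); follow-ups used 11 points.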
# [2] = qHTS of pediatric cancer cell lines to identify multiple opportunities for drug repurposing: Primary screen for MG 63 (6-TG R) cells (AID 1347105); further: nearly all actives have a fitted effect of over 50% in size
# Summary of the method: (§2)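 Primary screen of approved and investigational compounds on cells in growth media at 37 degrees C, 5% CO2. MIPE set at 11-point and NPC set at 8-point dilutions; viability scored by ATP-based luminescence at 48 hours.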
# [3] = qHTS of pediatric cancer cell lines to identify multiple opportunities for drug repurposing: Primary screen for control Hh wild type fibroblast cells (AID 1347106);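 further: series mostly up to about 46 µM; a drop in luminescence marks cytotoxicity and a rise apparent proliferation; nearly all actives have a fitted effect of over 55% in size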
# Summary of the method: as §1
# [4] = qHTS of pediatric cancer cell lines to identify multiple opportunities for drug repurposing: Primary screen for Rh30 cells (AID 1347107); further: series mostly up to about 46 µM; nearly all actives have a fitted effect of over 75% in size
# Summary of the method: as §1
# [5] = qHTS of pediatric cancer cell lines to identify multiple opportunities for drug repurposing: Primary screen for Rh41 cells (AID 1347108);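 further: series mostly up to about 46 µM; luminescence drop marks cytotoxic hits; nearly all actives have a fitted effect of over 70% in size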
# Summary of the method: as §2
# [6] = qHTS of pediatric cancer cell lines to identify multiple opportunities for drug repurposing: Primary screen for RD cells (AID 1347104); further: nearly all actives have a fitted effect of over 55% in size
# Summary of the method: as §2
# [7] = qHTS of pediatric cancer cell lines to identify multiple opportunities for drug repurposing: Primary screen for OHS-50 cells (AID 1347103); further: nearly all actives have a fitted effect of over 40% in size
# Summary of the method: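 Cells (500-1,000/well) rested 5 h, then received compounds for 48 h; metabolically active cells were measured by CellTiter-Glo luminescence. Final concentrations spanned up to 46 µM (MIPE, 11-point) or 0.59 nM-46 µM (NPC, 8-point) in primary screens, 11-point in follow-ups.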
# [8] = qHTS of pediatric cancer cell lines to identify multiple opportunities for drug repurposing: Confirmatory screen for NB1643 cells (AID 1347109); further: nearly all actives have a fitted effect of over 45% in size
# Summary of the method: as §1
# [9] = qHTS of pediatric cancer cell lines to identify multiple opportunities for drug repurposing: Confirmatory screen for A673 cells (AID 1347110);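 further: cells exposed to compound for 48 h before the viability read; nearly all actives have a fitted effect of over 65% in size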
# Summary of the method: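 A673 cells at 500-1,000 cells/well were dosed 5 h after plating, in dilution series up to 46 uM final; primary runs used 8 or 11 points and confirmatory runs used 11 points. Viability was read by CellTiter-Glo luminescence after 48 h, against DMSO and 2.3 uM bortezomib controls.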
# [10] = qHTS of pediatric cancer cell lines to identify multiple opportunities for drug repurposing: Confirmatory screen for SK-N-MC cells (AID 1347111); details: SK-N-MC cell viability;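 further: potency means the concentration at half of the fitted maximal effect; cells exposed to compound for 48 h before the readout; nearly all actives have a fitted effect of over 70% in size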
# Summary of the method: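 Metabolically active cells were quantified by ATP-dependent luminescence (CellTiter-Glo, 15 min at room temperature) following 48 h treatment. Cells had been plated at 500-1,000 per well and settled for 5 h beforehand.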
# [11] = qHTS of pediatric cancer cell lines to identify multiple opportunities for drug repurposing: Confirmatory screen for BT-12 cells (AID 1347112); further: nearly all actives have a fitted effect of over 55% in size
# Summary of the method: as §1
# [12] = qHTS of pediatric cancer cell lines to identify multiple opportunities for drug repurposing: Confirmatory screen for LAN-5 cells (AID 1347113); further: nearly all actives have a fitted effect of over 65% in size
# Summary of the method: as §1
# [13] = qHTS of pediatric cancer cell lines to identify multiple opportunities for drug repurposing: Confirmatory screen for DAOY cells (AID 1347114); further: nearly all actives have a fitted effect of over 65% in size
# Summary of the method: (§3)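 Viability measured as metabolically active cells via CellTiter-Glo luminescence following 48 hours of compound exposure, 11-point dilutions in confirmatory testing. 500-1,000 cells/well plated 5 hours before dosing; controls were DMSO and 2.3 µM bortezomib.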
# [14] = qHTS of pediatric cancer cell lines to identify multiple opportunities for drug repurposing: Confirmatory screen for NB-EBc1 cells (AID 1347115);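 further: cells exposed to compound for 48 h before the viability read; nearly all actives have a fitted effect of over 45% in size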
# Summary of the method: as §1
# [15] = qHTS of pediatric cancer cell lines to identify multiple opportunities for drug repurposing: Confirmatory screen for SJ-GBM2 cells (AID 1347116); further: nearly all actives have a fitted effect of over 60% in size
# Summary of the method: as §3
# [16] = qHTS of pediatric cancer cell lines to identify multiple opportunities for drug repurposing: Confirmatory screen for BT-37 cells (AID 1347117); further: nearly all actives have a fitted effect of over 55% in size
# Summary of the method: as §1
# [17] = qHTS of pediatric cancer cell lines to identify multiple opportunities for drug repurposing: Confirmatory screen for TC32 cells (AID 1347118); details: TC32 Ewing sarcoma cells viability qHTS
# Summary of the method: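 TC32 cells, 500-1,000/well in growth medium, compound-treated 48 h at 37 °C; viability from CellTiter-Glo luminescence. Primary screen: MIPE 11-point (0.78 nM–46 µM final), NPC 8-point (0.59 nM–46 µM final); confirmatory at 11-point dilutions.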
# [18] = qHTS of pediatric cancer cell lines to identify multiple opportunities for drug repurposing: Confirmatory screen for MG 63 (6-TG R) cells (AID 1347119); further: nearly all actives have a fitted effect of over 55% in size
# Summary of the method: as §1
# [19] = qHTS of pediatric cancer cell lines to identify multiple opportunities for drug repurposing: Confirmatory screen for control Hh wild type fibroblast cells (AID 1347121); further: nearly all actives have a fitted effect of over 70% in size
# Summary of the method: as §1
# [20] = qHTS of pediatric cancer cell lines to identify multiple opportunities for drug repurposing: Confirmatory screen for U-2 OS cells (AID 1347122); further: nearly all actives have a fitted effect of over 65% in size
# Summary of the method: as §1
compound,measurement,setting,value
CCOc1ccccc1O[C@H](c1ccccc1)[C@H]1CNCCO1,outcome,[1],inactive
same,outcome,[2],inactive
same,outcome,[3],inactive
same,outcome,[4],inactive
same,outcome,[5],inactive
CCCC(O)C(CC)CO (stereo not drawn),outcome,[1],inactive
same,outcome,[6],inactive
same,outcome,[2],inactive
same,outcome,[3],inactive
same,outcome,[4],inactive
same,outcome,[5],inactive
CCCCCCCCCCCCCCCCCCO,outcome,[1],inactive
same,outcome,[2],inactive
same,outcome,[3],inactive
same,outcome,[4],inactive
same,outcome,[5],inactive
O=C1c2ccccc2C(=O)C1c1ccc(Br)cc1,outcome,[7],inactive
same,outcome,[6],inactive
same,outcome,[2],inactive
same,outcome,[3],inactive
same,outcome,[4],inactive
same,outcome,[5],inactive
O=C(O)CCCCC1CCSS1 (stereo not drawn),outcome,[7],inactive
same,outcome,[6],inactive
same,outcome,[2],inactive
same,outcome,[3],inactive
same,outcome,[4],inactive
Nc1ccncc1N,outcome,[7],inactive
same,outcome,[6],inactive
same,outcome,[2],inactive
same,outcome,[3],inactive
same,outcome,[4],inactive
same,outcome,[5],inactive
NS(=O)(=O)c1cc(-c2nn[nH]n2)c(NCc2cccs2)cc1Cl,outcome,[7],inactive
same,outcome,[6],inactive
same,outcome,[2],inactive
same,outcome,[3],inactive
same,outcome,[4],inactive
same,outcome,[5],inactive
NS(=O)(=O)c1cc2c(cc1C(F)(F)F)NCNS2(=O)=O,outcome,[6],inactive
same,outcome,[2],inactive
same,outcome,[4],inactive
same,outcome,[5],inactive
Cc1cccc(Nc2ccccc2C(=O)O)c1C,outcome,[7],inactive
same,outcome,[2],inactive
same,outcome,[3],inactive
same,outcome,[4],inactive
same,outcome,[5],inactive
CC(C)=CCC[C@@](C)(O)[C@H]1CC=C(C)CC1,outcome,[6],inactive
same,outcome,[2],inactive
same,outcome,[3],inactive
same,outcome,[4],inactive
same,outcome,[5],inactive
O=C(O)c1ccccc1OP(=O)(O)O,outcome,[7],inactive
same,outcome,[2],inactive
same,outcome,[3],inactive
same,outcome,[4],inactive
same,outcome,[5],inactive
CC(=O)Oc1cccc(O)c1,outcome,[6],inactive
same,outcome,[2],inactive
same,outcome,[3],inactive
same,outcome,[4],inactive
CC1CCc2cc(F)cc3c(=O)c(C(=O)O)cn1c23 (stereo not drawn),outcome,[7],inactive
same,outcome,[6],inactive
same,outcome,[2],inactive
same,outcome,[3],inactive
same,outcome,[4],inactive
same,outcome,[5],inactive
C[C@]1(Cn2ccnn2)[C@H](C(=O)O)N2C(=O)C[C@H]2S1(=O)=O,outcome,[7],inactive
same,outcome,[6],inactive
same,outcome,[2],inactive
same,outcome,[4],inactive
same,outcome,[5],inactive
COc1ccccc1OCC(O)CO (stereo not drawn),outcome,[7],inactive
same,outcome,[6],inactive
same,outcome,[2],inactive
same,outcome,[3],inactive
same,outcome,[4],inactive
same,outcome,[5],inactive
Cc1c(C(=O)NCCO)[n+](=O)c2ccccc2n1[O-],outcome,[7],inactive
same,outcome,[6],inactive
same,outcome,[2],inactive
same,outcome,[4],inactive
CC(=O)N1C[C@H](O)C[C@H]1C(=O)O,outcome,[6],inactive
same,outcome,[2],inactive
same,outcome,[4],inactive
same,outcome,[5],inactive
Nc1ccc(S(=O)(=O)c2ccc(N)cc2)cc1,outcome,[7],inactive
same,outcome,[2],inactive
same,outcome,[3],inactive
same,outcome,[4],inactive
same,outcome,[5],inactive
CN(C(=O)c1c(O)c2ccccc2n(C)c1=O)c1ccccc1,outcome,[7],inactive
same,outcome,[6],inactive
same,outcome,[2],inactive
same,outcome,[3],inactive
same,outcome,[4],inactive
Nc1ncnc(Nc2ccccc2)n1,outcome,[6],inactive
same,outcome,[2],inactive
same,outcome,[3],inactive
same,outcome,[4],inactive
same,outcome,[5],inactive
O=C(NCCCN1CCOCC1)c1ccc(Cl)cc1,outcome,[7],inactive
same,outcome,[6],inactive
same,outcome,[2],inactive
same,outcome,[4],inactive
same,outcome,[5],inactive
C[N+](C)(C)CC(O)CC(=O)[O-] (stereo not drawn),outcome,[7],inactive
same,outcome,[6],inactive
same,outcome,[2],inactive
same,outcome,[4],inactive
same,outcome,[5],inactive
COc1ccc(NS(=O)(=O)c2ccc(N)cc2)nn1,outcome,[6],inactive
same,outcome,[2],inactive
same,outcome,[3],inactive
same,outcome,[4],inactive
CCOc1ccc(C(=O)OCCN(CC)CC)cc1,outcome,[7],inactive
same,outcome,[6],inactive
same,outcome,[2],inactive
same,outcome,[3],inactive
same,outcome,[4],inactive
same,outcome,[5],inactive
CC[C@H](C)[C@H](N)C(=O)O,outcome,[7],inactive
same,outcome,[6],inactive
same,outcome,[2],inactive
same,outcome,[3],inactive
same,outcome,[4],inactive
same,outcome,[5],inactive
C1CCN2C[C@@H]3C[C@@H](CN4CCCC[C@@H]34)[C@H]2C1,outcome,[7],inactive
same,outcome,[6],inactive
same,outcome,[2],inactive
same,outcome,[3],inactive
same,outcome,[4],inactive
same,outcome,[5],inactive
CC(=O)[C@@]1(O)CC[C@H]2[C@@H]3C[C@H](C)C4=CC(=O)C=C[C@]4(C)[C@@]3(F)[C@@H](O)C[C@@]21C,outcome,[7],inactive
same,outcome,[6],inactive
same,outcome,[2],inactive
same,outcome,[4],inactive
same,Potency,[8],inactive
same,Potency,[9],inactive
same,Potency,[10],23.3 µM (active)
same,outcome,[11],inactive
same,Potency,[12],inactive
same,outcome,[13],inactive
same,outcome,[14],inactive
same,outcome,[15],inactive
same,Potency,[16],inactive
same,Potency,[17],2.93 µM (active)
same,outcome,[18],inactive
same,outcome,[19],inactive
same,outcome,[20],inactive
NC(=O)N[C@@H](CCC(=O)O)C(=O)O,outcome,[7],inactive
same,outcome,[6],inactive
same,outcome,[2],inactive
same,outcome,[3],inactive
same,outcome,[4],inactive
CCOC(N)=O,outcome,[7],inactive
same,outcome,[6],inactive
same,outcome,[2],inactive
same,outcome,[3],inactive
same,outcome,[4],inactive
same,outcome,[5],inactive
CC1CCN(CCCC(=O)c2ccc(F)cc2)CC1,outcome,[7],inactive
same,outcome,[6],inactive
same,outcome,[2],inactive
same,outcome,[3],inactive
same,outcome,[4],inactive
same,outcome,[5],inactive
O=C(O)/C=C/c1ccc(Cn2ccnc2)cc1,outcome,[6],inactive
same,outcome,[2],inactive
same,outcome,[3],inactive
same,outcome,[4],inactive
same,outcome,[5],inactive
O=C(O)c1ccc(OCCCOc2ccc(C(=O)O)cc2)cc1,outcome,[7],inactive
same,outcome,[2],inactive
same,outcome,[3],inactive
same,outcome,[4],inactive
same,outcome,[5],inactive
